Screens deposited in PubChem BioAssay by several laboratories.
The list is not random: actives were taken first. Their share in the collection is about 2.7%.
Shn3 inh set2: reduction of Shn3 3'UTR firefly luciferase signal, primary screen, Schnurri-3 inhibitor project, cell-based, Clone20 osteoblasts, set 2 | Clone20 osteoblast Shn3 3'UTR firefly luciferase, 24 h | inhibition, % at 12.5 µM | hit rate 0.52% among 360,000;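 active = mean inhibition of at least 75% with every replicate also reaching 75%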;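 note: 0% = median of neutral control wells and 100% = pilot-screen positive control compound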
HIF-2a block: HIF-2a reporter inhibitors, primary screen, luminescence, 786-0 RCC cells; 786-0 RCC cells HIF-2a reporter, luciferase luminescence, overnight; inhibition, % at 18.8 µM; hit rate 0.72% among 360,000; AID 624352, 2012;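 active = inhibition of the luminescence signal of 40% or more relative to plate controls, in a single-dose primary screen at 18.75 µM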
KKLEB cytotox: cytotoxicity in KKLEB CF airway cells, primary screen, cytotoxicity control for CF NF-kB inhibitor project, cell-based, uHTS, fluorescence assay plates | KKLEB CF airway cells viability, ATPlite luminescence, overnight; hits give low values; cells stimulated with P. aeruginosa culture filtrate | activity change (cytotoxicity), % at 5 µM | hit rate 0.36% among 360,000;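 active = corrected activity change at or below -50% at 5 µM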
CF NFkB inh: inhibitors of PAF-induced NF-kB signaling, primary screen, cell-based, GFP fluorescence, uHTS; inhibition, % at 5 µM; AID 588850, 2011; KKLEB NF-kB-GFP reporter, GFP fluorescence overnight; hit rate 0.86% among 360,000;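 active = at least 50% inhibition at 5 µM, scaled per plate between neutral and stimulator controls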;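 note: PAF is a Pseudomonas aeruginosa culture filtrate used as stimulus; plate controls were PAF-stimulated DMSO wells for no effect and unstimulated DMSO wells for full effect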
Peg3 promoter: Peg3 promoter-driven luciferase inhibitors, primary screen, cell-based, HeLa, luciferase luminescence; HeLa PEG-Prom luciferase reporter, overnight; inhibition, % at 20 µM; hit rate 1.7% among 360,000; AID 588405, 2011;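 active = inhibition of at least 50% at 20 µM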
TRPM1 prom inh: inhibitors of MITF-dependent TRPM1 promoter reporter, primary screen, cell-based, SK-MEL-5, single point, luciferase. hit rate 0.83% among 330,000. SK-MEL-5 TRPM1 promoter luciferase, 24 h. inhibition, % at 12.5 µM. AID 488899, 2010;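 active = mean inhibition across replicates of 60% or more, whatever share of single replicates reaches that level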
Mdm2-MdmX confirm: retested Mdm2-MdmX interaction blockers, confirmation, cell-based, luminescence, single concentration, set 2 | shares compounds with HIF-2a block | SaOS-2 split-luciferase Mdm2/MdmX complementation | inhibition, % at 8 µM | hit rate 99% among 740;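 active = mean inhibition of the luminescence signal across two replicates at or above 26 percent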
Target sequence (O15151 whole entry, looked up): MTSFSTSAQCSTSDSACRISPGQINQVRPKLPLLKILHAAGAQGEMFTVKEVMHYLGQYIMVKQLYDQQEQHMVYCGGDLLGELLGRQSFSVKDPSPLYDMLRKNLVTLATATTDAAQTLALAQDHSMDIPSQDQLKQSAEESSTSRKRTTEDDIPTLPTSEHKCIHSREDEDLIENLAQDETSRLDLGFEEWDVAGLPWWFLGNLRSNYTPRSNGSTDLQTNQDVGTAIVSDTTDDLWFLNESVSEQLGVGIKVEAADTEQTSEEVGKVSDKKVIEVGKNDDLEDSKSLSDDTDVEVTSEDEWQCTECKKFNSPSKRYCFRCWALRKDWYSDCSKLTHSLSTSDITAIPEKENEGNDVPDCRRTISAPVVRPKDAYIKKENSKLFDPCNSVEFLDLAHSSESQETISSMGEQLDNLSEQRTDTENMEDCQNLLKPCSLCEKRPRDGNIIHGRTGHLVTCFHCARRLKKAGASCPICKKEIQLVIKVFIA
Target sequence (Q00987 whole entry, looked up): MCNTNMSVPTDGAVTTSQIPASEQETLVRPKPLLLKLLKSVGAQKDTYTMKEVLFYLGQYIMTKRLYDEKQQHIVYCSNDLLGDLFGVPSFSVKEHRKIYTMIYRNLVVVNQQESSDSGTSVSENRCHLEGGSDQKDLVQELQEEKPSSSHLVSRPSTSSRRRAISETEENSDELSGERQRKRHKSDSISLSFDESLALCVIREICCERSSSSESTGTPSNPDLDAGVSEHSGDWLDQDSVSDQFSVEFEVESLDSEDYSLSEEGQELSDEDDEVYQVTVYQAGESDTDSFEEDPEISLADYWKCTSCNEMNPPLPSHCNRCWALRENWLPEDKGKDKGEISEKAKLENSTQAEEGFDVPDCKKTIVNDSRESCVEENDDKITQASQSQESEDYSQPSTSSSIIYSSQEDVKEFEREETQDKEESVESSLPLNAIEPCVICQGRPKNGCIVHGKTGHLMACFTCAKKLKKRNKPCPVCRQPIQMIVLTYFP
HIF-2a inh conf: HIF-2a reporter inhibitor retest, confirmation, luminescence, 786-0 RCC cells; shares compounds with HIF-2a block; HIF-2a luciferase reporter luminescence, overnight; inhibition, % at 18.8 µM; hit rate 56% among 1,800; AID 651580, 2012;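 active = mean inhibition across four replicates of at least 40 percent at the single tested concentration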
HIF-1a counter: HIF-1a luciferase reporter signal reduction – MiaPaCa-2 cells, single concentration, counter-screen for HIF-2a inhibitor project, confirmation. shares compounds with HIF-2a block. MiaPaCa-2 HIF-1a luciferase reporter, desferoxamine, overnight. inhibition, % at 18.8 µM. hit rate 72% among 1,800. AID 651589, 2012;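 active = mean inhibition of the reporter signal across four replicates at the single tested dose of 50% or more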
Active calls of the source: *.

For COc1cc(CCC(=O)NNC(=O)c2ccc(C)cc2)cc(OC)c1OC the results were Shn3 inh set2 17, HIF-2a block 20, KKLEB cytotox 12, CF NFkB inh -18, Peg3 promoter -12 and TRPM1 prom inh 14.
Cc1ccc(NC(=O)C(=O)NCc2ccc(/C=C(/C#N)C(=O)NCc3cccnc3)o2)cc1 was read as Shn3 inh set2 26, HIF-2a block -3, KKLEB cytotox -4, CF NFkB inh -17, Peg3 promoter 12 and TRPM1 prom inh -1.
COc1ccc(C(=O)CC(=O)c2ccc(C(C)(C)C)cc2)cc1 was read as Shn3 inh set2 24, HIF-2a block -26, KKLEB cytotox -16, CF NFkB inh 2, Peg3 promoter -38 and TRPM1 prom inh -13.
C=CS(=O)(=O)N(Cc1ccc(Cl)c(Cl)c1)C[C@@H](O)CO was read as Shn3 inh set2 4, HIF-2a block 1, KKLEB cytotox -7, CF NFkB inh 37, Peg3 promoter 69*, TRPM1 prom inh -32 and Mdm2-MdmX confirm 94*.
For S=C(Nc1cc(Cl)cc(Cl)c1)NC1CCN(Cc2ccccc2)CC1 the results were Shn3 inh set2 16, HIF-2a block 42*, KKLEB cytotox -29, CF NFkB inh 31, Peg3 promoter 94*, TRPM1 prom inh 12, HIF-2a inh conf 12 and HIF-1a counter 107*.
Screening COc1ccc(CC(NC(C)=O)C(=O)NC2CCN(C(=O)c3ccccc3F)CC2)cc1 (centres undefined) returned Shn3 inh set2 7, HIF-2a block 10, KKLEB cytotox -1, CF NFkB inh -2, Peg3 promoter -10 and TRPM1 prom inh 1.
`COc1ccc(N=C2O/C(=C/c3sc(=S)n(CC4CCCO4)c3O)N=C2C#N)cc1` (centres undefined) gave HIF-2a block -53, KKLEB cytotox -6, CF NFkB inh 10 and Peg3 promoter -32.
`C=CCN1C=C/C(=C\C=C(C#N)C#N)c2ccccc21` gave Shn3 inh set2 5, HIF-2a block -36, KKLEB cytotox 11, CF NFkB inh -75, Peg3 promoter 11 and TRPM1 prom inh 11.
For CC(C)Cc1nnc(NC(=O)CCC(=O)N2CCN(c3ccc(F)cc3)CC2)s1 the results were Shn3 inh set2 7, HIF-2a block 12, KKLEB cytotox -10, CF NFkB inh 6, Peg3 promoter -10 and TRPM1 prom inh 2.
O=C(/C(=C/c1ccc(Cl)cc1)c1nc2ccccc2[nH]1)c1cccs1 was read as Shn3 inh set2 88*, HIF-2a block 93*, KKLEB cytotox -61*, CF NFkB inh 98*, Peg3 promoter 106*, TRPM1 prom inh 95* and Mdm2-MdmX confirm 102*.
Screening CCOC(=O)Cc1csc(NC(=S)NC(=O)c2ccccc2)n1 returned Shn3 inh set2 -21, HIF-2a block 85*, KKLEB cytotox 7, CF NFkB inh 3, Peg3 promoter -11, TRPM1 prom inh -1, HIF-2a inh conf 87* and HIF-1a counter 43.
`COc1ccc(C2N(C(=O)C(F)(F)F)C(C)CN2S(=O)(=O)c2ccc(C)cc2)cc1` (centres undefined) gave Shn3 inh set2 9, HIF-2a block -1, KKLEB cytotox -11, CF NFkB inh 12, Peg3 promoter -2 and TRPM1 prom inh 21.
Screening C#CCN(C[C@@H]1[C@@H](OC(=O)NCc2ccco2)[C@@H](OC(=O)NCc2ccco2)CN(C(=O)OC(C)C)N1C(=O)OC(C)C)S(=O)(=O)c1ccc(C)cc1 returned Shn3 inh set2 -9, HIF-2a block 44*, KKLEB cytotox 5, CF NFkB inh 22, Peg3 promoter -9, HIF-2a inh conf 37 and HIF-1a counter 89*.
`CC(=O)OCC(O)C1(O)CCC2C3CCC4=CC(=O)CCC4(C)C3C(O)CC21C` (centres undefined) gave Shn3 inh set2 -10, HIF-2a block 12, KKLEB cytotox -3, CF NFkB inh 42 and Peg3 promoter -8.
Screening Cc1ccc(Cl)c(NC(=O)COC(=O)c2ccccc2C(=O)c2ccc(Cl)c([N+](=O)[O-])c2)c1Cl returned Shn3 inh set2 56, HIF-2a block 97*, KKLEB cytotox -99*, CF NFkB inh 94*, Peg3 promoter 100*, TRPM1 prom inh 87*, HIF-2a inh conf 4 and HIF-1a counter 108*.
For CC(C)(C)c1ccc(OCCC(=O)OCC(=O)N2c3ccccc3NC(=O)C2(C)C)cc1 the results were Shn3 inh set2 0, HIF-2a block 3, KKLEB cytotox 6, CF NFkB inh 6, Peg3 promoter -6 and TRPM1 prom inh 3.
`CN(C)S(=O)(=O)c1ccc(C(=O)Nc2cccnc2)cc1` gave Shn3 inh set2 -7, HIF-2a block 11, KKLEB cytotox 9, CF NFkB inh -2, Peg3 promoter 10 and TRPM1 prom inh 3.
For Oc1ccc(/C=N/Nc2ccnc3cc(Cl)ccc23)c(O)c1O the results were Shn3 inh set2 7, HIF-2a block -4, KKLEB cytotox 4, CF NFkB inh 5, Peg3 promoter 13 and TRPM1 prom inh -9.
Cc1nc(SCc2ccc(C(=O)O)cc2)nc2c1CCCC2 was read as Shn3 inh set2 13, HIF-2a block 82*, KKLEB cytotox 0, CF NFkB inh 0, Peg3 promoter 15, TRPM1 prom inh 2, HIF-2a inh conf 89* and HIF-1a counter 62*.
Screening CCCn1ncc(CN2CCC(CO)(CC3CCCCO3)CC2)c1C (centres undefined) returned Shn3 inh set2 -1, HIF-2a block 40*, KKLEB cytotox -18, CF NFkB inh 7, Peg3 promoter -3, TRPM1 prom inh -3, HIF-2a inh conf 5 and HIF-1a counter 4.
Screening O=C(NC1CCCCC1)C1c2ccccc2OCC(=O)N1Cc1cccnc1 (centres undefined) returned HIF-2a block 3.
Screening O=C(COC(=O)c1ccccc1C(=O)c1ccc(Cl)c([N+](=O)[O-])c1)NC1CC1 returned Shn3 inh set2 70, HIF-2a block 84*, KKLEB cytotox -66*, CF NFkB inh 105*, Peg3 promoter 99*, TRPM1 prom inh 81*, Mdm2-MdmX confirm 103*, HIF-2a inh conf 30 and HIF-1a counter 101*.
